Most compounds without a hit are left out; they make up all but 28% or so of the library.
CYP2C19 inh = human CYP2C19 inhibition; AID 778; inhibition, % at 5 µM; 96,000 compounds, 21% hits; CYP2C19 Supersomes, luciferin-H EGE luminescence, 30 min;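 active means CYP2C19 inhibition above a set limit at 5 µM in the primary screen, cut at about 50% in these data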;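 further: plate controls were negative control wells for no effect and 2.5 mM tranylcypromine positive control for full effect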
CYP2C9 inhib = human CYP2C9 inhibition | P11712 | CYP2C9 Supersomes, luciferin-H conversion, luminescence | inhibition, % at 5 µM | 96,000 compounds, 20% hits;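 active means blocking of liver enzyme CYP2C9 beyond about 50% at 5 µM, limit read from the data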
CYP2C19 act = cytochrome P450 2C19 (human) activation; P33261; recombinant CYP2C19, luciferin-H EGE luminescence; stronger effect = higher value; 0 = fully inhibited enzyme, 1 = untreated enzyme; AID 1025; activation factor at 5 µM; 96,000 tested, under 10 active;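 active means activation factor of at least 2 at 5 µM in the primary screen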;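 further: 0 = wells with 2.5 mM tranylcypromine and 1 = vehicle-only wells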
CYP2C9 act = activators of human CYP2C9. P11712. recombinant CYP2C9, luciferin-H conversion, luminescence; stronger effect = higher value; factor 1 = untreated enzyme, 0 = blocked. activation factor at 5 µM. 96,000 compounds, 1.4% hits;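 active means activation factor of 2 or more for CYP2C9 at a 5 µM dose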;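 further: 0 = sulfaphenazole-blocked wells and 1 = vehicle-only wells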
PLK1 kinase inh = blocks human PLK1 kinase activity; P53350; recombinant PLK1 kinase, TR-FRET peptide phosphorylation; inhibition, % at 10 µM; 97,000 compounds, 0.53% hits; AID 619;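 active means inhibition of 50% or more in the single-concentration screen; inactive means inhibition below 50%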;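 further: 0% = DMSO max control and 100% = H-89 dihydrochloride min control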
Target sequence (P53350 whole entry, looked up): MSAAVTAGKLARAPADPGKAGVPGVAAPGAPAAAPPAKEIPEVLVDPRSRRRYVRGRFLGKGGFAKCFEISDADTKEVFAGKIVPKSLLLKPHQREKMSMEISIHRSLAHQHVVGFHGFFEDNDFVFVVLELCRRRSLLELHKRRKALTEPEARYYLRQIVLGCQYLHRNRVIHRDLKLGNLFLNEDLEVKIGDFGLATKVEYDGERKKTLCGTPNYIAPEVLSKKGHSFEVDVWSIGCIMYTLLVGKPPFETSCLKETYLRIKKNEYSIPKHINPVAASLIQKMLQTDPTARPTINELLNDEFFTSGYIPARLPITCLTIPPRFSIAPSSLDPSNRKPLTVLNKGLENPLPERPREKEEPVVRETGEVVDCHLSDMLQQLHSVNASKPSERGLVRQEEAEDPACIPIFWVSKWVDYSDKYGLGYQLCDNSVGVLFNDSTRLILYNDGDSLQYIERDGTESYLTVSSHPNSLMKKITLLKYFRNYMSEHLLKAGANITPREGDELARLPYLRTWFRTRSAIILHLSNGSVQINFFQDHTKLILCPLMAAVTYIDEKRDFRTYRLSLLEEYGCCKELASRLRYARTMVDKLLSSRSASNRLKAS
Plk1 PBD FP = blocks phosphopeptide binding to human Plk1 polo box domain | P53350 | Plk1 PBD phosphopeptide binding, fluorescence polarization | inhibition, %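 (tested at about 20 µM)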 | 97,000 compounds, 0.13% hits; in the data active means inhibition above about 34%, passing the limit was not always enough
Starred values were filed as active, the others as inactive; / = no result given.

SMILES	CYP2C19 inh	CYP2C9 inhib	CYP2C19 act	CYP2C9 act	PLK1 kinase inh	Plk1 PBD FP
COC(=O)C1=C(C(=O)OC)SC2(S1)C(C(=O)OC)=C(C(=O)OC)SC1=C2c2cc(C)ccc2NC1(C)C	82*	87*	0.2	0.1	43	-14
O=C(COC(=O)COc1ccccc1Cl)Nc1ccccc1OC(F)F	9	19	0.9	0.8	10	5
C=CCNC1=C(Cl)C(=O)N(c2ccccc2Cl)C1=O	68*	26	0.3	0.7	-14	4
COc1ccc(CN2C(=O)c3cccnc3C2Nc2ccc(OC)c(Cl)c2)cc1 (configuration not stated)	38	13	0.6	0.9	-14	2
O=C(c1ccc(N2CCCCC2)c([N+](=O)[O-])c1)N1CCOCC1	16	-2	0.8	1	-8	-13
CCNc1nc(NCc2ccccc2)nc(Oc2ccc(=O)[nH]n2)n1	/	/	/	/	-8	-22
COC(=O)c1ccc(CSc2nnc(N)s2)cc1	74*	26	0.3	0.7	/	/
Cc1sc(-c2ccncc2)nc1OC(=O)c1ccc(Cl)cc1	90*	88*	0.1	0.1	-5	-13
COc1ccccc1NC(=O)c1ccc(Br)o1	33	-138	0.7	2.4*	-2	2
CN=C1SC(CC(=O)Nc2ccccc2F)C(=O)N1C (configuration not stated)	-5	-28	1	1.3	/	/
CCOC(=O)Cc1nnc(Nc2cccc(C)c2)c2ccccc12	-3	-7	1	1.1	-7	-19
CC(=O)Nc1ccc(S(=O)(=O)Nc2nc3c(s2)CCCC3)cc1	91*	43	0.1	0.6	-10	6
COc1cc(C(c2c(C)[nH][nH]c2=O)c2c(C)[nH][nH]c2=O)ccc1OCc1ccc([N+](=O)[O-])cc1	45	-37	0.6	1.4	-1	-8
CN(CCO)c1nc(N)c2c(N)nc3c(c2c1C#N)CC(=O)N3C1CCCC1	44	75*	0.6	0.3	16	-27
CC1(C)CC(=O)C(C2(O)C(=O)N(Cc3ccccc3)c3ccccc32)CO1 (configuration not stated)	63*	35	0.4	0.7	-21	1
O=C(CN1CCC(Cc2ccccc2)CC1)Nc1ccc2c(c1)OCCO2	43	34	0.6	0.7	-5	-6
Cc1ccccc1NC1C=CS(=O)(=O)C1 (configuration not stated)	9	5	0.9	0.9	-16	14
CC1CCCC(NC(=O)COC(=O)c2cc(S(=O)(=O)N3CCCCC3)ccc2N2CCOCC2)C1C (configuration not stated)	78*	82*	0.2	0.2	-13	-4
c1ccc(Cc2nn3c(COc4ccccc4)nnc3s2)cc1	66*	32	0.3	0.7	-7	24
COC(=O)c1ccccc1NC(=O)CSc1nnc(COc2cccc(OC)c2)n1C	32	25	0.7	0.8	5	-14
CC1CC(C)CN(C(=O)Cn2c(=O)n(CCCCC(=O)NCc3ccco3)c(=O)c3ccccc32)C1 (configuration not stated)	29	79*	0.7	0.2	-17	8
N#CC(c1ccc(Cl)cc1)c1nc2ccccc2nc1C(F)(F)F (configuration not stated)	52*	26	0.5	0.7	-13	1
c1ccc(COc2cccc(CNn3cnnc3)c2)cc1	50*	9	0.5	0.9	-7	9
COc1ccc(OCCSc2ncn[nH]2)cc1	44	9	0.6	0.9	-12	3
Cn1c(=O)c2c(ncn2CC(=O)Nc2cc(Cl)c(Cl)cc2Cl)n(C)c1=O	6	7	0.9	0.9	/	/
SMILES	CYP2C19 inh	CYP2C9 inhib	CYP2C19 act	CYP2C9 act	PLK1 kinase inh	Plk1 PBD FP
O=S(=O)(c1ccc(Cl)c(C(F)(F)F)c1)N1CCN(CC(O)COCC2CCCO2)CC1 (configuration not stated)	36	-100	0.6	2*	/	/
COc1ccc(NC(=O)CSc2nc(C)c3c(c2C#N)CCCC3)cc1	20	21	0.8	0.8	-11	-17
CCN(CC)S(=O)(=O)c1ccc(-c2nnc(SCC(=O)Nc3ccc(OC)cc3)o2)cc1	/	/	/	/	-7	8
C=CCOc1c(Cl)cc(CNc2ccc(C)c(Cl)c2)cc1OC	38	57*	0.6	0.4	4	-7
Cc1cc(C(C#N)c2ccccc2)n2ncnc2n1 (configuration not stated)	22	-59	0.8	1.6	53*	-6
CC1CCCCN1S(=O)(=O)c1cccc2cccnc12 (configuration not stated)	79*	-289	0.2	3.9*	-2	-5
O=c1/c(=C/c2ccccn2)sc2nc3ccccc3n12	71*	54*	0.3	0.5	-1	6
COc1ccccc1-n1c(SCC(=O)N2CCCC2)nc2cccnc21	-8	-6	1.1	1.1	-2	-1
CCCc1nnc(NC(=O)CCC(=O)N2CCCCC2CC)s1 (configuration not stated)	10	-10	0.9	1.1	-4	-7
CCOC(=O)CSc1ncc(-c2ccccc2)nn1	70*	46	0.3	0.5	5	4
Cn1c(=O)n(CCCOc2ccc(Cl)cc2)c2ccccc21	76*	12	0.2	0.9	-14	-5
CCc1ccc(NS(=O)(=O)c2cc(OC)ccc2OC)cc1	54*	68*	0.5	0.3	-9	13
CC(=O)c1cccc(-n2nnnc2SCC(=O)Nc2ccccc2N2CCCCC2)c1	96*	87*	0	0.1	-13	-2
CCCCCCOC(=O)C(C#N)c1nc2ccccc2nc1N1CCCCC1 (configuration not stated)	36	30	0.6	0.7	-16	7
CN(C)c1nc(NCc2ccccc2)nc(SCC(=O)Nc2ccc(Cl)c(Cl)c2)n1	48	86*	0.5	0.1	-4	-20
Cc1ccc(-c2nnc(SCc3nc4ccccc4[nH]3)n2Cc2ccco2)cc1	15	46	0.9	0.5	-8	-3
C=C(C)CC1Nc2ccccc2NC1CC(=C)C (configuration not stated)	16	-9	0.8	1.1	-7	10
COc1ccc(S(=O)(=O)N2CCCC2C(=O)Nn2cnnc2)cc1 (configuration not stated)	7	-7	0.9	1.1	1	6
C/C(Cl)=C\Cn1c(N2CCCCCC2)nc2c1c(=O)n(C)c(=O)n2C	47	85*	0.5	0.1	-17	10
CC(=O)NC(Cc1ccccc1)C(=O)NC1CCN(C(=O)NC2CCCCC2)CC1 (configuration not stated)	-8	-5	1.1	1.1	-15	-28
Clc1ccc(C2C3=C(Nc4ncnn42)c2ccccc2CC3)cc1 (configuration not stated)	80*	69*	0.2	0.3	-4	15
CCN(CC)CCN1C(=O)C(=O)/C(=C(/O)c2ccc(OC)cc2)C1c1cccs1 (configuration not stated)	-12	-29	1.1	1.3	-11	-21
CCOC(=O)C1CCCc2c1[nH]c1c(C(N)=O)cccc21 (configuration not stated)	39	53*	0.6	0.5	-2	-25
Cc1[nH]n(-c2ccccc2)c(=O)c1-c1ccc(Cl)cc1	3	45	1	0.5	1	-4

Bioassay records as filed in PubChem.
